# L3MBTL1 block = inhibitors of human L3MBTL1; Potency, µM (highest dose often 57.1 µM), actives largely listed as inhibitors; AlphaScreen L3MBTL1–H3K9me1 peptide binding; 230,000 tested, 0.66% active; AID 485360; Q9Y468; further: nearly all actives have a fitted effect of over 60% in size
#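 Displacement of a biotinylated histone H3(1-15) peptide monomethylated at Lys9 (75 nM) from L3MBTL1 (50 nM) was measured by AlphaScreen after a 30 min room-temperature compound incubation; cefsulodin titration served as intraplate control.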
# HP1b binding inh = inhibitors of HP1-beta chromodomain binding to methylated histone tails. P83916. AlphaScreen HP1-beta / biotin-H3K9me3 peptide binding. Potency, µM (titrated, usually from 114 µM), actives largely listed as inhibitors. 390,000 tested, 0.56% active. AID 540317; further: nearly all actives have a fitted effect of over 70% in size
# Target sequence (P83916 whole entry, looked up): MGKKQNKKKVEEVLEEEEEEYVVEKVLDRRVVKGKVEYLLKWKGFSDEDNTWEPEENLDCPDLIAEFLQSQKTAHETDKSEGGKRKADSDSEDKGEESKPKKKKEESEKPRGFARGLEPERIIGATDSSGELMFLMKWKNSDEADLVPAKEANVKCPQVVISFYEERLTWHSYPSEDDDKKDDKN
#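 AlphaScreen: HP1-beta (50 nM) preformed 30 min with biotin-H3(1-18)K9me3 peptide (50 nM) in PBS pH 7.4, 0.01% Tween-20. Compound added for 30 min at RT, then streptavidin donor/nickel chelate acceptor beads (10 ug/mL) for 30 min.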
# Sfp inh = Sfp phosphopantetheinyl transferase inhibition | Potency, µM, hits mostly inhibitors | 310,000 tested, 3.5% active | Q9F4F7 | Biochemical Sfp PPTase activity, qHTS;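 further: the enzyme is Sfp with the accession as filed and its product quenches rhodamine fluorescence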
#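 Fluorescence-quenching assay: 15 nM Sfp-PPTase preincubated 15 min at room temperature with compound, then 5 uM rhodamine-CoA and 12.5 uM BHQ-2-labelled YbbR peptide added. Fluorescence (ex 525/em 598 nm) read at start and after 30 min; difference gives rate.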
# BAZ2B inh = BAZ2B (human) inhibition; AlphaScreen BAZ2B-H3K14Ac peptide displacement; Potency, µM (series often up to 114 µM), most hits filed as inhibitors; 360,000 tested, 4.4% active; further: nearly all actives have a fitted effect of over 60% in size
#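 Inhibition is scored as reduced AlphaScreen emission. The BAZ2B/b-H3(5-23)K14Ac complex (50 nM each) in PBS pH 7.4, 0.01% Tween-20 meets compound (up to 110 uM) for 30 min at RT before bead addition.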
# G9a inh = blocks human histone lysine methyltransferase G9a. Q96KQ7. G9a H3K9 monomethylation, AlphaScreen, 2 h. Potency, µM (series often up to 102 µM), actives largely listed as inhibitors. 350,000 tested, 8.8% active; further: nearly all actives have a fitted effect of over 75% in size
# Target sequence (Q96KQ7 913-1193 limits assumed): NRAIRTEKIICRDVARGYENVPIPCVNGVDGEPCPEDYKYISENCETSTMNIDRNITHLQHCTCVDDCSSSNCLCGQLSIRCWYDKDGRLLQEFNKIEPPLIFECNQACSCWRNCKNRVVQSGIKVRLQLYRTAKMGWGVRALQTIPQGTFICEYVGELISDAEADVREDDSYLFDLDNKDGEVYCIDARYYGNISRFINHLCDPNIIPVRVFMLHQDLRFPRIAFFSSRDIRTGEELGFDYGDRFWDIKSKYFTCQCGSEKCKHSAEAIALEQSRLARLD
#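 AlphaScreen read-out: biotin-H3K9 peptide (500 nM) methylation by 20 nM enzyme with 20 uM SAM, 2 h at room temperature after 15 min compound preincubation; anti-monomethyl H3K9 antibody plus donor/acceptor beads, 10 min dark.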
# JMJD2A Tudor = blocks the human JMJD2A Tudor domain. O75164. AlphaScreen JMJD2A-Tudor / H3K4me3 peptide binding. Potency, µM (highest dose often 114 µM), hits mostly inhibitors. 390,000 tested, 4.4% active. AID 504339; further: nearly all actives have a fitted effect of over 50% in size
# Hits are given with their value; n = inactive; u = inconclusive; x = no result shown; [ ] = another dose, or the depositor's remark. Rows were chosen to be rich in hits. Some 12% of all compounds tested hit in one or more screens of this group. The call rests on the fitted dose curve; in most records, active means well fitted curve in the direction sought with a large enough effect; inconclusive means small, poorly fitted or top-dose-only effect, or another doubt; inactive means no such curve, though single readings can be large; an effect the other way counts as inactive or inconclusive.
SMILES,L3MBTL1 block,HP1b binding inh,Sfp inh,BAZ2B inh,G9a inh,JMJD2A Tudor
COc1ccc(CNCc2c(C(=O)O)c(C)n(Cc3ccccc3C)c2C)cc1OC,x,n,x,n,n,n
Clc1cccc(Cl)c1C1Nc2cccc3cccc(c23)N1,14µM,u,u,25µM,16µM,45µM
COc1ccc(C(=O)NN2C(=O)C3C4C=CC(O4)C3C2=O)cc1 (stereo unspecified),n,n,22µM,n,4.5µM,n
Cc1nn(C)c(C(=O)Nc2cccc(Nc3ccccc3)c2)c1[N+](=O)[O-],x,x,n,50µM,45µM,x
CN(C(=O)CSc1nc2ccc(NC(=O)c3ccco3)cc2s1)c1ccccc1,x,n,x,n,n,n
Cc1cc(Cl)ccc1NC(=O)C1CCN(S(=O)(=O)c2ccc3[nH]c(=O)ccc3c2)CC1,x,n,x,n,n,n
COc1cc(C(C)=O)ccc1OC(=O)c1cc2cccc(OC)c2oc1=O,n[11.4 µM],n,n,n,35µM,n
CC(C)c1ccc(NCCC(=O)c2cccs2)cc1,n,n,n,u,u,u
COc1ccc2c(c1)c1ncn(Cc3ccco3)c(=O)c1n2C,n,n,18µM,n,n[0.501 µM],n
CCOc1ccc2nc(NC(=O)CN3C(=O)NC4(CCCC4)C3=O)sc2c1,n,n,x,n,50µM,n
O=C(Cc1ccc(Cl)cc1)Nc1ccc(S(=O)(=O)Nc2ncccn2)cc1,n,n,n,n,79µM,n
Cc1ccc(S(=O)(=O)N(C)C)cc1NC(=O)CSc1nc2ncc(Cl)cc2[nH]1,n,n,x,n,35.5µM,n
CCOC(=O)CSc1nnc(CNc2cccc(Cl)c2)n1-c1ccccc1,x,n,n,n,n[12.7 µM],n
O=C(/C=C1\C(=O)Nc2ccccc21)/C=C1\C(=O)Nc2ccccc21,n,n,1.4µM,45µM,7.1µM,u
N#Cc1ccccc1S(=O)(=O)N1CCN(C(=O)c2cc3c(s2)CCC3)CC1,u,n,x,u,35µM,u
CCOC(=O)c1cccc(NC(=O)c2cc(CN3CCOCC3)on2)c1,x,n,x,n,n,n
COC(=O)CN(Cc1ccco1)S(=O)(=O)c1ccccc1,n,n,56.2µM,n,n,n
Nc1ncnc2c1ncn2[C@@H]1O[C@H](C(=O)NC2CC2)[C@@H](O)[C@H]1O,x,x,n,x,n,x
CCn1c(Nc2ccccc2Cl)nc2ccccc21,n,n,n,n,n,44.7µM
CCCCOc1ccc(CN2CCSCC2)cc1,n,u,n,n,x,28.2µM
CN(C)c1ccc(CC2C(=O)Nc3ccccc32)cc1 (stereo unspecified),u,28.2µM,44.7µM,u,3.16µM,7.08µM
O=[N+]([O-])c1ccc(O)c(CN2CCCCCC2)c1,n[2.29 µM],n,u,n,n[0.501 µM],n
CCOC(=O)c1c(NC(C)=O)c2c3c(sc2n1Cc1nc(-c2ccccc2OCC)oc1C)CCCC3,x,n,x,n,n,n
COCc1nnc(NC(=O)CCS(=O)(=O)c2ccccc2)s1,x,u,u,u,45µM,n
COc1ccccc1-c1cc2nc(C)c(CCC(=O)NCc3cccc(Cl)c3)c(C)n2n1,x,n,x,n,n,n
CCOc1ccc(CCNC(=O)c2sc3nc4n(c(=O)c3c2C)CCCC4)cc1OCC,x,n,x,56.2µM,n,n
CCN1CCC(N(Cc2cccc(OC)c2)C(=O)Nc2cccc(C)c2C)CC1,x,n,x,n,n,n
Cc1ccc(-c2c3c(=O)n(C)c(=O)n(C)c3c3cnc4ccccc4n23)cc1,x,n,x,n,n,n
Cc1nc2nc(NCc3ccc(Cl)cc3)[nH]n2c(=O)c1Cc1ccccc1,x,n,x,n,u,n
COc1ccccc1N1CCN(C(=O)c2ccc(-c3ccccc3)cc2)CC1,x,n,n,u,n[2.33 µM],n

# High-throughput results deposited in PubChem BioAssay by National Center for Advancing Translational Sciences (NCATS).
